Experimental data from ChEMBL document CHEMBL3988442, “University of Dundee, Small-Polar-MMV Screening Library” (2021).
Hit rate of the full screen: of about 69,000 compounds, about 950 (1.4%) showed an effect of 50% or more. This is one part of a sample in which strong results are shown more often than they occur.

Test system: Mycobacterium tuberculosis
Assay: Cornell M. t heat shock assay; note: in the data most compounds retested in dose-response had high values
Type: functional, organism-based
Set-up: dose or concentration left out as unconfirmed

Compound	Percent Effect [%]
COc1ccc(Cl)cc1C(C(=O)O)N(C)Cc1ccon1 (centres undefined)	-13.11
CCCc1nc(N2CCCCC2)c2c(n1)c(C)nn2CC	-7.298
COCCN1CCOCC12CCN(C(=O)c1ccoc1)CC2.O=C(O)C(F)(F)F	-24.79
Cc1nnc(NCc2ccccc2Cl)c(C#N)c1C	29.74
Cc1ccsc1CN(c1nc(CCN)nc2ccccc12)C1CC1	91.12
OCC1(CC2CCCCO2)CCN(c2cnc3ccccc3n2)CC1 (centres undefined)	103.4
CC(Nc1cccc(COCc2ccco2)c1)C(=O)NC(N)=O (centres undefined)	0.6149
CCc1c(C)sc2ncnc(N3C[C@H](O)[C@@H](N4CCCC4)C3)c12	59.45
CCc1c(C)nc(-n2nc(-c3cccs3)cc2N)[nH]c1=O	106.4
Cc1c[nH]c(C2CCCN(Cc3ccccc3C(=O)O)C2)n1.O=CO (centres undefined)	-20.14
Cc1c[nH]c(CN2CCC3(CCCN(Cc4ccc(F)c(F)c4)C3)C2)n1 (centres undefined)	58.72
Cc1cc(F)ccc1N1CCC(N2C[C@@H](C)[C@@](C)(O)C2)CC1	33.53
Cc1c(-c2cc(C(F)(F)F)nc(N3CCC(N)CC3)n2)cnn1C	-8.82
Cn1nccc1C(=O)N1CCC2(CC1)COC(COc1ccccn1)C2.O=C(O)C(F)(F)F (centres undefined)	-4.012
Cc1nn(-c2cc(Cl)cc(Cl)c2)c(C)c1CCC(=O)O	19.8
COCCN1C[C@@H]2CCCO[C@@H]2[C@H](N(C)Cc2ccco2)C1.O=C(O)C(F)(F)F.O=C(O)C(F)(F)F	1.752
CCc1c(C)sc(NC(=O)CN2CCOCC2)c1C(=O)OC	24.22
C[C@@H]1CN(CCc2ccccc2)C[C@]12CCN(CC(=O)N(C)C)C2=O.O=C(O)C(F)(F)F	2.052
c1ccc2sc(N3CCCN(c4ncnc5c4CCNC5)CC3)nc2c1	53.45
Cc1ncccc1NC(=O)[C@@H]1CCO[C@@H]2CCN(c3ccccc3)C[C@@H]21.O=C(O)C(F)(F)F.O=C(O)C(F)(F)F	12.9
Cc1nc(COC[C@H]2CCC[C@@]23CN(C(C)C)CCO3)cs1.O=C(O)C(F)(F)F	-25.66
COc1cc(-c2cc(NC3CCCC3)nc3[nH]ccc23)nc(N)n1	101.075
CN(C)CCN(C(=O)Cc1ccc2c(c1)OCCO2)C1CCN(C)CC1.O=C(O)CC(O)(CC(=O)O)C(=O)O	-33.14

Compound	Percent Effect [%]
CCC(CN1CCN(C)CC1)NC(=O)C1(c2cccc(F)c2)CC1.O=C(O)CC(O)(CC(=O)O)C(=O)O (centres undefined)	1.881
CCNc1ccnc(N2Cc3cnc(CC(C)C)nc3C2)n1	35.37
Cc1nn(C)cc1CN(Cc1ccccn1)Cc1ccccc1Cl	53.11
Cc1nc(-c2cc(Cl)cc3c2OC(CN)C3)c[nH]1 (centres undefined)	52.4
CC(=O)Nc1ccc(OCc2noc(C(=O)N3CCCCC3)n2)cc1	65.04
CN(C)S(=O)(=O)c1ccc(-c2nc(C#N)c(NC(C)(C)C)o2)o1.Cl	74.72
CC(Cn1cncc1-c1cnn(Cc2ccccc2)c1)N1CCCCC1.Cl (centres undefined)	-9.415
CCc1ccc(CN2CCN(c3ccc(Cl)nn3)CC2)nc1	15.06
CC[C@]12CN3C[C@](C)(CN(C1)C3c1[nH]c(=O)[nH]c(=O)c1C)C2=O (some centres undefined)	68.87
Cc1cccnc1NC(=O)C1(n2cnnn2)CCCCC1	10.66
COCCCN(Cc1ccccn1)Cc1ccnn1C1CCCCO1.O=C(O)CC(O)(CC(=O)O)C(=O)O (centres undefined)	-20.24
Cc1cc(NCc2ccc(O)cc2)n2nc(C)cc2n1	21.53
CC(O)CN1CCC(CNCc2c[nH]nc2C(C)(C)C)CC1 (centres undefined)	0.7064
Cl.O=C(NC1CCCC1)c1ccc(C2CCCNC2)nc1 (centres undefined)	-7.361
CC(C)Nc1cc(N2CCC(n3cc(C4CC4)nn3)CC2)ncn1	-24.54
N#Cc1cccnc1NCc1ccc(S(=O)(=O)NC2CC2)cc1	26.85
COCC(=O)N1CCC2(CC1)CC(COC)N(Cc1ccccn1)C2.O=C(O)C(F)(F)F (centres undefined)	9.323
O=C(O)C(F)(F)F.O=C(O)C(F)(F)F.c1cncc(N2CCCn3nnc(CN4CCCCC4)c3C2)c1	0.6199
Cc1ccc(O[C@@H]2C[C@H]3CN(Cc4nccn4C)CCN3C2)cc1.O=C(O)C(F)(F)F.O=C(O)C(F)(F)F	-24.79
CC(C)CN(Cc1nc2c(cnn2C)c(=O)[nH]1)C(C)C	9.965
O=C(O)C(F)(F)F.O=C1[C@H]2CN(Cc3ccco3)C[C@H]2CN1c1ccsc1	26.88
O=C(O)C(F)(F)F.O=C(O)C(F)(F)F.O=C(O)C(F)(F)F.c1cncc(CN2CCCn3nnc(CN4CCCC4)c3C2)c1	-36.4
Cc1ncsc1C(=O)N1CCCCC1c1cc2nc(C)c(C)c(O)n2n1 (centres undefined)	-18.91

Compound	Percent Effect [%]
Cl.O[C@@H]1CN(Cc2ccc(F)c(F)c2)CC[C@H]1NCc1ccccn1	-13.15
Cc1noc(COCC(=O)Nc2ccc(Br)c(C)n2)n1	3.251
O=C(O)C(F)(F)F.O=C(c1cc(C2CC2)on1)N1C[C@@H]2COC[C@]2(COc2cccnc2)C1	24.08
COc1cccc(CNCc2nc3ccccc3c(=O)[nH]2)c1	81.36
COc1ccc(CN2CCC3(CC2)CCN(CC(=O)N(C)C)C3=O)cc1.O=C(O)C(F)(F)F	1.282
Cc1ccc(O)c(CN(CCCn2ccnc2)Cc2ccc(C)s2)c1.O=C(O)CC(O)(CC(=O)O)C(=O)O	105.6
O=C(NCCc1cccc(F)c1)C1(n2cnnn2)CCCCC1	90.07
O=C(O)C(F)(F)F.O=C(c1ccccc1)N1CCOC2(CCN(Cc3cccs3)CC2)C1	-35.41
CCC(C)[C@H](N)c1nnc(SCC(=O)Nc2ccc(Br)cc2)o1.Cl (some centres undefined)	-9.343
CC(C)c1cc(C(=O)NC2CCN(CC(N)=O)CC2)nn1C(C)(C)C	17.37
Cc1oc(-c2ccccc2)nc1CC(=O)NC1=NCCS1	20.62
CN(C)C(=O)N1CCC[C@]2(C(=O)N(C)C)CN(c3ccccn3)C[C@@H]2C1.O=C(O)C(F)(F)F	-29.23
NC(=O)N1C[C@H]2CN(Cc3nccs3)C[C@H]2C1.O=C(O)C(F)(F)F	-3.349
Cn1ccc(-c2cc(C(=O)N3CCC(C(N)=O)CC3)c3ccccn23)n1	6.568
O=C(CCn1c(=O)oc2ccccc21)NCC(O)c1ccc(Cl)cc1 (centres undefined)	-3.948
CCc1[nH]c2c(CNc3cncc(C(=O)OC)n3)cc(C)cc2c1C	0.7071
COCCN1CCN(CCS(=O)(=O)C(F)(F)F)CC1C (centres undefined)	105.5
CCN(C(=O)C(C)S(=O)(=O)Cc1nc(C)no1)c1ccccc1 (centres undefined)	-1.269
O=C(NC[C@H]1OC[C@@H]2CN(Cc3ccco3)CC[C@@H]21)c1cccnc1.O=C(O)C(F)(F)F.O=C(O)C(F)(F)F	-10.25
Cl.FC(F)CNc1cnc(C2CCNCC2)cn1	9.975
Cc1ccc(-n2cccn2)cc1S(=O)(=O)N1C[C@@H]2CC[C@H](C1)N(C)C2	23.12
CN(C)CCN1CCCC12CCN(C(=O)c1ccco1)CC2.O=C(O)C(F)(F)F.O=C(O)C(F)(F)F	-2.887
Cl.NCC1CCCCN1C(=O)Cc1cccc(Cl)c1 (centres undefined)	-16.31
